Drawing on PubChem BioAssay (NCI), this text covers growth for 39 molecules.

Compounds without any hit were thinned out: in the full panel of roughly 83,000, 20% have a hit.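 For each line, cells grew in 96-well plates with the test compound present at a single concentration for 48 hours.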 Unmarked numbers belong to inactive results. Activity calls are given as the source filed them. The calls were made as follows: active = growth percent below 10; inactive = the rest.

In the first test the test system is 786-0 renal. Description: NCI-60 one-dose screen, 48 h (100 = growth as untreated, 0 = no growth, -100 = all killed). Particulars: 10 µM.
Regarding `N=c1nc(N)ncn1-c1ccccc1`, the growth is 98%.
In the case of `COc1ccc(-c2nnc(-c3c(-c4ccccc4)nc4ncccn34)o2)cc1OC`, the growth was 102%.
Same read-out and setting: as for `Nc1ncn([C@@H]2O[C@H](CO)[C@@H](O)[C@H]2O)c(=O)n1`, the figure is 23.8%; as for `CCOC(=O)CCC(NC(=O)c1ccc(N)cc1)C(=O)OCC` (stereo not drawn), 110%.
Regarding `CC(=O)N(C)c1ccc(Nc2ccc(Nc3ccc(N(C)C(C)=O)cc3)c3c2C(=O)c2ccccc2C3=O)cc1`, the growth is 78.7%.
Take `COc1ccc(-c2nc3sccn3c2-c2nc3c([nH]2)C(=O)c2ccccc2C3=O)cc1`: the growth is 89.4%.
In the case of `COc1ccc2c(c1)C(=O)c1c-2c(OCCN(C)C)nc2cc(OC)c(OC)cc12`, the growth is 79.1%.
As to `COc1cc(/C=C\c2cc(OC)c(OC)c(OC)c2)cc(NS(=O)(=O)c2ccc(Cl)cc2)c1OC`, the growth was 39.3%.
On to `C=C(C(=O)c1ccccc1)C(NC(C)(C)C)c1ccccc1` (stereo not drawn), for which the growth is 23.1%.
Same read-out and setting: as for `O=C1/C(=C/c2ccc(Cl)cc2)SC(=Nc2ccc(Cl)cc2)N1Cc1nc2ccccc2[nH]1`, the figure is 92.3%; as for `CC12O[C@H](C[C@@H](OC(=O)c3ccccc3)[C@H]1O)n1c3ccccc3c3c4c(c5c6ccccc6n2c5c31)C(=O)NC4=O`, 78.7%; as for `COc1ccc(Oc2nc(NC3CCCC3)nc(Sc3ccc(OC)cc3)n2)cc1`, 79.9%.
For `COc1cc(-c2cc(/C=C/C(=O)c3ccc4c(c3)OCO4)[nH]n2)cc(OC)c1OC`, the growth is 40.6%.
Consider `CCN(CC)CCOc1nc2cc(OC)c(OC)cc2c2c1-c1ccc(OC)cc1C2=O`, for which the growth was 87.8%.
As to `COc1ccc(-c2nc(-c3nc4cc(Cl)c(Cl)cc4[nH]3)c3ccccn23)cc1`, the growth is 0.945% (active).
Consider `O=C1/C(=C\c2ccc(Cl)cc2)CN(C(=O)c2ccccc2)C/C1=C\c1ccc(Cl)cc1`, for which the growth is 7.43% (active).
Consider `Clc1cc2c(c(CSc3nc4ccccc4n4cccc34)c1)OCOC2`, for which the growth was 93.4%.
Consider `COc1cc(Cl)cc(-c2nn(-c3cccc(NC(=O)Nc4cc(C(F)(F)F)cc(C(F)(F)F)c4)c3)cc2-c2ccncc2)c1`, for which the growth was -26.9% (active).
Turning to `COc1ccc(OC)c(/C=C/c2nc(SCc3ccccc3)n(-c3ccc(Cl)cc3)n2)c1`, the growth is 48.8%.
In the case of `CC(=O)/C(=C/c1ccccc1)C(=O)CC(C)C`, the growth is 95.9%.
Turning to `CC(=O)CSC(C)=O`, the growth was 102%.
As to `CNc1ccc(CSc2ccc(C)cc2)cc1`, the growth is 31.6%.
For `c1ccc(C(NC2CC3CCC2C3)c2ccccc2)cc1` (stereo not drawn), the growth was 97%.
The same measure, in the same setting: as for `COc1cc(-c2nn3c(/C=C4/C(=O)Nc5ccccc54)c(-c4ccc(C)cc4)nc3s2)cc(OC)c1OC`, the figure is 70.9%; as for `COc1cc(NC(=O)CSc2nc3ccccc3c(=O)n2CCc2ccccc2)cc(OC)c1OC`, -80.1% (active).
In the case of `CN(C)C(=S)N/N=C\C=N/NC(=S)N(C)C`, the growth was 85.3%.
As for `COc1cc2cc3c(nc2cc1OC)CCN3Cc1ccc(NC(=O)Nc2ccc(F)cc2F)cc1`, the growth was 70.4%.
On the same count and under the same terms, the figure for `O=C(N/N=C\c1cc(Cl)ccc1[N+](=O)[O-])c1ccco1` is 95.6%.
Take `COc1ccc(Cl)cc1-n1nnc(-c2nc3ccccc3[nH]2)c1N`: the growth is 58.1%.
Turning to `COc1ccc(/C=C2/CN(C(=O)c3ccc(C)cc3)C/C(=C\c3ccc(OC)cc3)C2=O)cc1`, the growth was 99.9%.
In the case of `COc1ccc(Nc2ncnc3c2c(SC)nn3-c2ccccc2)cc1`, the growth was 93.9%.
The same measure, in the same setting: the figure for `COc1ccc(-c2cc(/C=C3\C(=O)Nc4ccc(OC)cc43)[nH]n2)cc1` is 65.3%.
Still for that read-out and setting: the figure for `CC(=O)N1N=C(c2ccc(Cl)cc2)CC1c1sc(Cl)nc1Cl` (stereo not drawn) is 84.7%.
Regarding `CN(C)c1ccc(-c2cc(-c3cccc(NS(C)(=O)=O)c3)nc(N)c2C#N)cc1`, the growth was 31%.
Same read-out and setting: as for `NC(=S)N=Nc1c(O)c2ccccc2c2ccccc12`, the figure is 101%; as for `O=[N+]([O-])c1ccc(Oc2cc(Cl)c(Cl)cc2Cl)c(C(F)(F)F)c1`, 107%.
Take `O=C(CC(C(=O)c1ccccc1)N1CCOCC1)c1ccccc1` (stereo not drawn): the growth is 98.8%.
Regarding `COc1ccc(-c2nn(-c3cccc(NC(=O)Nc4cc(C(F)(F)F)cc(C(F)(F)F)c4)c3)cc2-c2ccncc2)cc1Cl`, the growth was -12.8% (active).
For `COc1cc(/C=C/C(=O)c2ccc(Cl)cc2)ccc1OS(=O)(=O)c1ccc(C)cc1`, the growth was 102%.

For a further test, the system named is COLO 205 colon. Described as above. The note with it: 10 µM.
Turning to `N=c1nc(N)ncn1-c1ccccc1`, the growth is 101%.
In the case of `COc1ccc(-c2nnc(-c3c(-c4ccccc4)nc4ncccn34)o2)cc1OC`, the growth is 100%.
In the case of `Nc1ncn([C@@H]2O[C@H](CO)[C@@H](O)[C@H]2O)c(=O)n1`, the growth is 6.61% (active).
As to `CCOC(=O)CCC(NC(=O)c1ccc(N)cc1)C(=O)OCC` (stereo not drawn), the growth is 105%.
As to `CC(=O)N(C)c1ccc(Nc2ccc(Nc3ccc(N(C)C(C)=O)cc3)c3c2C(=O)c2ccccc2C3=O)cc1`, the growth was 70.6%.
As to `COc1ccc(-c2nc3sccn3c2-c2nc3c([nH]2)C(=O)c2ccccc2C3=O)cc1`, the growth is 102%.
Regarding `COc1ccc2c(c1)C(=O)c1c-2c(OCCN(C)C)nc2cc(OC)c(OC)cc12`, the growth was 66.5%.
With `COc1cc(/C=C\c2cc(OC)c(OC)c(OC)c2)cc(NS(=O)(=O)c2ccc(Cl)cc2)c1OC`, the growth was -4.81% (active).
Turning to `C=C(C(=O)c1ccccc1)C(NC(C)(C)C)c1ccccc1` (stereo not drawn), the growth was -77% (active).
Still for that read-out and setting: the figure for `O=C1/C(=C/c2ccc(Cl)cc2)SC(=Nc2ccc(Cl)cc2)N1Cc1nc2ccccc2[nH]1` is 98%; for `CC12O[C@H](C[C@@H](OC(=O)c3ccccc3)[C@H]1O)n1c3ccccc3c3c4c(c5c6ccccc6n2c5c31)C(=O)NC4=O` it is 46.8%; for `COc1ccc(Oc2nc(NC3CCCC3)nc(Sc3ccc(OC)cc3)n2)cc1` it is 82.2%.
Take `COc1cc(-c2cc(/C=C/C(=O)c3ccc4c(c3)OCO4)[nH]n2)cc(OC)c1OC`: the growth is 100%.
With `CCN(CC)CCOc1nc2cc(OC)c(OC)cc2c2c1-c1ccc(OC)cc1C2=O`, the growth is 72.7%.
As to `COc1ccc(-c2nc(-c3nc4cc(Cl)c(Cl)cc4[nH]3)c3ccccn23)cc1`, the growth is 88.4%.
As to `O=C1/C(=C\c2ccc(Cl)cc2)CN(C(=O)c2ccccc2)C/C1=C\c1ccc(Cl)cc1`, the growth is 32.9%.
As for `Clc1cc2c(c(CSc3nc4ccccc4n4cccc34)c1)OCOC2`, the growth was 84.1%.
In the case of `COc1cc(Cl)cc(-c2nn(-c3cccc(NC(=O)Nc4cc(C(F)(F)F)cc(C(F)(F)F)c4)c3)cc2-c2ccncc2)c1`, the growth is -64% (active).
For the molecule `COc1ccc(OC)c(/C=C/c2nc(SCc3ccccc3)n(-c3ccc(Cl)cc3)n2)c1`, the growth was 114%.
As to `CC(=O)/C(=C/c1ccccc1)C(=O)CC(C)C`, the growth is 100%.
With `CC(=O)CSC(C)=O`, the growth is 119%.
Regarding `CNc1ccc(CSc2ccc(C)cc2)cc1`, the growth was 86.4%.
Still for that read-out and setting: as for `c1ccc(C(NC2CC3CCC2C3)c2ccccc2)cc1` (stereo not drawn), the figure is 103%.
Turning to `COc1cc(-c2nn3c(/C=C4/C(=O)Nc5ccccc54)c(-c4ccc(C)cc4)nc3s2)cc(OC)c1OC`, the growth was 68.5%.
Still for that read-out and setting: as for `COc1cc(NC(=O)CSc2nc3ccccc3c(=O)n2CCc2ccccc2)cc(OC)c1OC`, the figure is 29.9%.
For `CN(C)C(=S)N/N=C\C=N/NC(=S)N(C)C`, the growth was -1.67% (active).
As to `COc1cc2cc3c(nc2cc1OC)CCN3Cc1ccc(NC(=O)Nc2ccc(F)cc2F)cc1`, the growth is 90.9%.
On to `O=C(N/N=C\c1cc(Cl)ccc1[N+](=O)[O-])c1ccco1`, for which the growth was 139%.
On to `COc1ccc(Cl)cc1-n1nnc(-c2nc3ccccc3[nH]2)c1N`, for which the growth was 98.1%.
The same measure, in the same setting: the figure for `COc1ccc(/C=C2/CN(C(=O)c3ccc(C)cc3)C/C(=C\c3ccc(OC)cc3)C2=O)cc1` is 97.6%; for `COc1ccc(Nc2ncnc3c2c(SC)nn3-c2ccccc2)cc1` it is 111%; for `COc1ccc(-c2cc(/C=C3\C(=O)Nc4ccc(OC)cc43)[nH]n2)cc1` it is 13%.
On the same count and under the same terms, the figure for `CC(=O)N1N=C(c2ccc(Cl)cc2)CC1c1sc(Cl)nc1Cl` (stereo not drawn) is 108%; for `CN(C)c1ccc(-c2cc(-c3cccc(NS(C)(=O)=O)c3)nc(N)c2C#N)cc1` it is -71.2% (active); for `NC(=S)N=Nc1c(O)c2ccccc2c2ccccc12` it is 92.3%.
`O=[N+]([O-])c1ccc(Oc2cc(Cl)c(Cl)cc2Cl)c(C(F)(F)F)c1`: the growth was 122%.
Take `O=C(CC(C(=O)c1ccccc1)N1CCOCC1)c1ccccc1` (stereo not drawn): the growth was 58.5%.
For the molecule `COc1ccc(-c2nn(-c3cccc(NC(=O)Nc4cc(C(F)(F)F)cc(C(F)(F)F)c4)c3)cc2-c2ccncc2)cc1Cl`, the growth was -88.9% (active).
`COc1cc(/C=C/C(=O)c2ccc(Cl)cc2)ccc1OS(=O)(=O)c1ccc(C)cc1`: the growth was 110%.
